This is a sample that favours compounds with a hit; in the whole collection about 3.4% have one here.
SMARCA2 act: increases SMARCA2 function in MMTV reporter cells | MG213 cells, MMTV-luciferase reporter, dexamethasone, overnight | activation, % at 9.1 µM | actives 1% (n = 370,000); in the data active = activation above about 7.8%;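 note: 0% = vehicle wells and 100% = reference activator wells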
GAA850 FXN act: activators of GAA850 frataxin (FXN) promoter; HEK293 lucGAA850 FXN promoter luciferase reporter, 24 h; percent of 10 µM SAHA response; activation, % at 6 µM; actives 0.56% (n = 360,000); AID 540364;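 active = activation above the average of all compounds screened plus 3 SD, cutoff fixed separately per campaign, cut at about 7.5% in these data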;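 note: 0% = DMSO wells and 100% = 10 µM SAHA wells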
Cardio protect: modulators protecting cardiomyocytes from myocardial damage; H9c2 cardiomyocytes, H2O2 injury protection, ATPLite, 2 h; protection from H2O2 cell death, % at 20 µM; actives 0.63% (n = 360,000);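 active = compounds giving at least 50% protection of heart cells from peroxide-induced death in the single-dose screen, raw or plate-pattern-corrected value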;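 note: 0% = DMSO wells with peroxide and 100% = DMSO wells without peroxide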
Gli-Sufu antag: antagonists of Gli-Sufu signaling; AID 588413; Sufu-KO-LIGHT fibroblasts, Gli luciferase reporter luminescence; actives 0.74% (n = 340,000); inhibition, % at 5 µM;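 active = inhibition above about 55%, limit read from the data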;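 note: 0% = DMSO-treated cells and 100% = wells with medium but no cells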
GalR3 antagonist: blocks the human galanin receptor 3. O60755. HEK293 GalR3-CNG cAMP membrane potential fluorescence; galR3 body fused to GalR1 C-terminus. inhibition, % at 3 µM. actives 0.44% (n = 360,000). AID 651719;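 active = inhibition above the screen-wide average plus 3 SD, cut at about 13% in these data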;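 note: forskolin and galanin both at EC90 stimulate the cells; cAMP rise reported by CNG channel membrane potential dye signal; 0% = forskolin plus galanin with DMSO and 100% = forskolin alone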
NR2F2 inh: NR2F2 (human) inhibition, primary screen. P24468. HEK293T NGFI-A luciferase reporter, luminescence. inhibition, % at 8.6 µM. actives 0.7% (n = 370,000). AID 686940;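 active = inhibition above a per-plate cutoff, mean inhibition of test wells between control levels plus 3 SD, cut at about 38% in these data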;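 note: cells cotransfected with COUP-TFII expression vector driving the NGFI-A reporter; 0% = median of COUP-TF2 test wells and 100% = reporter-only cells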
Target sequence (P24468 whole entry, looked up): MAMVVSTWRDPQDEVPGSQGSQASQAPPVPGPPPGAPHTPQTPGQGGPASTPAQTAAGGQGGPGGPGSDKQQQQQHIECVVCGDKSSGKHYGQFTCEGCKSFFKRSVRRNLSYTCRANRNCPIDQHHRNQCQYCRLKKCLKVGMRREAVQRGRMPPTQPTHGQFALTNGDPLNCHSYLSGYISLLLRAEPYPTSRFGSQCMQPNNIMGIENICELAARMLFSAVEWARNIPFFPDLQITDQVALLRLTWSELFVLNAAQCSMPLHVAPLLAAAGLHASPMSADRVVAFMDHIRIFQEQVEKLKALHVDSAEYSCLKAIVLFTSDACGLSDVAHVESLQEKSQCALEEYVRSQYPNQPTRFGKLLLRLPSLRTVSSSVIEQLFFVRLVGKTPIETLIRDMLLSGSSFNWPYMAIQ
SMARCA2 conf: confirmation of SMARCA2 (BRM) function activators; actives 30% (n = 3,500); activation, % at 9.1 µM; AID 652260; shares compounds with SMARCA2 act; MG213 cells, MMTV-luciferase with dexamethasone, luminescence, overnight; MG213 cells expressing E1A, Rb sequestered; DMSO wells 0%, reference activator 100%;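 active = activation above its plate's cutoff, the mean activation of tested wells plus 3 SD, cut at about 7.9% in these data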
VP16 Luc act: GAL4-VP16 reporter activation counter-screen | activation, % at 9.1 µM | shares compounds with SMARCA2 act | actives 41% (n = 3,500) | AID 686939 | HEK293 GAL4-VP16 pG5luc reporter, luciferase luminescence; scaled: DMSO wells 0%, SAHA wells 100%;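 active = activation above the solvent-only control well mean plus 3 SD, averaged across control plates, cut at about 5.2% in these data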
* marks the source's active call; other numbers are inactive results; x = no result given.

SMILES | SMARCA2 act | GAA850 FXN act | Cardio protect | Gli-Sufu antag | GalR3 antagonist | NR2F2 inh | SMARCA2 conf | VP16 Luc act
COc1ccc(-c2nnc(SCC(=O)c3cccs3)o2)cc1 | 5 | 4 | -8 | -60 | -1 | -26 | x | x
CCCOc1ccc(-c2cnc(N)s2)cc1 | 13* | 4 | -8 | -78 | -9 | -40 | 7 | 10*
O=C(NNC(=S)Nc1ccccc1)c1cccnc1 | 8.8* | 2 | -2 | 6 | -4 | -33 | -2 | 5.4*
C=CCNC(=O)N1CCC(c2nc3ccc(Cl)cc3[nH]2)CC1 | 9.7* | x | x | x | x | -2 | -3 | 2
O=C(O)c1cccc(S(=O)(=O)NCC(=O)N2CCN(c3ccccn3)CC2)c1 | 4 | x | x | x | x | -3 | x | x
COc1ccc(-c2nc3ccccn3c2C=O)cc1 | 8.7* | 4 | -4 | -69 | -11 | -64 | 8 | 9.0*
O=C(Oc1c(Cl)cc(Cl)c2cccnc12)c1cccc([N+](=O)[O-])c1 | x | -1 | -6 | 4 | x | x | x | x
Cc1cccc(-c2ncc(CN3CCN(C4CCCC4)C(CCO)C3)cn2)c1 (centres undefined) | -3 | 1 | -1 | 13 | -1 | 3 | x | x
Cc1cc(NC(=S)Nc2ccc(C)c(Cl)c2)n[nH]1 | 8.3* | 6 | -9 | -34 | -7 | -27 | 10* | 6.9*
O=C(Nc1ccc(Cl)cc1)OC1CCC12CCC(c1ccccc1)CC2 (centres undefined) | -2 | x | x | x | x | 4 | x | x
COc1ccc(/C=C/C(=O)NCC(=O)N=Nc2c(O)[nH]c3ccc([N+](=O)[O-])cc23)cc1 | -2 | 2 | 3 | 8 | -5 | -1 | x | x
COc1ccc2c3c(cccc13)C(=O)N(O)C2=O | 9.0* | 3 | -1 | 24 | -5 | 12 | 44* | 1
Oc1cccc2ccc(/C=C/c3c(F)cccc3Cl)nc12 | 11* | 3 | 3 | 5 | 0 | -56 | -12 | 16*
CC1CCCCN1CCCNC(=O)c1ccc2nc(N3CCCCC3)sc2c1 (centres undefined) | 17* | 3 | 1 | -60 | 3 | -75 | 9.4* | 9.8*
Cc1occc1C(=O)N/N=C/C=C\c1ccccc1[N+](=O)[O-] | 8.9* | 2 | -2 | 4 | 4 | -24 | -3 | 1
N/C(=N\OC(=O)c1ccco1)c1ccccn1 | 12* | 3 | -6 | -26 | -5 | -26 | 7.9* | 9.2*
Cc1ccc(N(C(=O)c2csnn2)C(C(=O)NC2CCCCC2)c2cccnc2)cc1 (centres undefined) | 9.6* | -1 | -1 | 7 | -9 | -9 | -2 | 4
Cc1occc1C(=O)N/N=C/c1ccc[nH]1 | 8.2* | 3 | -2 | -1 | -2 | -39 | 3 | 2
NC(=O)C1CC(=O)N(c2ccc(OCc3c(Cl)cccc3Cl)cc2)C1 (centres undefined) | 8.7* | 2 | -1 | -7 | -3 | -16 | -5 | 1
Cn1c(SC/C=C/c2ccccc2)nnc1-c1cccnc1 | -6 | x | x | x | x | -12 | x | x
O=C(NNC(=O)C1CCCN(S(=O)(=O)c2ccc3ccccc3c2)C1)C1CC1 (centres undefined) | -4 | -2 | 2 | -3 | -7 | -4 | x | x
CCSc1nnc(NC(=O)/C=C/c2ccco2)s1 | 10* | 4 | 1 | -13 | -6 | -25 | 6 | 7.8*
CCOc1ccc(/C=N/N(C)c2ccccc2)cc1OC | 8.5* | 6 | -17 | -16 | 1 | -17 | 8.1* | 12*
O=C(CNC(=O)c1ccc(Br)cc1)N/N=C/c1cccnc1 | 10* | 2 | 2 | 19 | -8 | -19 | 1 | 1
Cc1ccc(C(=O)NCC(=O)OCc2nc3sc(C)c(C)c3c(=O)[nH]2)cc1 | -6 | x | x | x | x | -2 | x | x
SMILES | SMARCA2 act | GAA850 FXN act | Cardio protect | Gli-Sufu antag | GalR3 antagonist | NR2F2 inh | SMARCA2 conf | VP16 Luc act
C=CCOc1nc2c(c(=O)n(C)c(=O)n2C)n1Cc1ccccc1Cl | 0 | 2 | -11 | 22 | -3 | 8 | x | x
COc1cc(CN(C(=S)NCC(=O)NC2CC2)C2CCCC2)cc(OC)c1OC | 9.6* | 2 | 3 | 0 | -5 | -12 | -3 | 0
COc1ccc(NC(=O)C2CCCN(c3ncccn3)C2)cc1 (centres undefined) | 8.4* | 5 | -1 | -2 | -9 | -34 | 6 | 5.2*
CC(C)(C)c1ccc(C(=O)N2CCC2(C)C(=O)Nc2cnc3ccccc3c2)cc1 (centres undefined) | -3 | 2 | -8 | x | 3 | 21 | x | x
O=C(NC1CCCCCC1)c1cc2ccccc2oc1=O | 8.9* | 3 | -7 | 5 | -12 | -53 | 6 | 12*
COC(=O)[C@]12C[C@H](CC(=O)NCc3cccc4ccccc34)C(=O)N(Cc3ccco3)C1=C[C@H](C(C)C)O[C@@H]2C1CC1 | -5 | x | x | x | x | 3 | x | x
COc1ccc(C2Nc3ccccc3C(=O)N2c2ccc(C)cc2)cc1COc1ccccn1 (centres undefined) | 14* | 2 | -11 | -62 | -11 | -27 | 12* | 5
Cc1ccc(CN2CCCCC(NC(=O)c3ccc4ccccc4c3)C2=O)cc1 (centres undefined) | -1 | x | x | x | x | -23 | x | x
COC(=O)C(C)Sc1nc2ccsc2c(=O)n1Cc1ccccc1 (centres undefined) | 3 | 2 | 0 | -15 | -8 | 2 | x | x
COc1ccc(C(=O)Nc2ccc3c(c2)C(=O)N(C)[C@H]2CC[C@H](CC(=O)NCC4CC4)O[C@@H]2CO3)cc1 | -4 | x | x | x | x | -9 | x | x
COc1cccc(NC(=O)CN2C(=O)NC3(CCc4ccccc43)C2=O)c1 (centres undefined) | 9.0* | -1 | 7 | 3 | -6 | 7 | 0 | 0
COc1cc(C=C2CN(C)C(=O)C2=O)ccc1O | 2 | 0 | -1 | x | -4 | 3 | x | x
Cc1ccc2[nH]c(=O)c(CN(CCCN3CCOCC3)C(=O)Nc3cccc(Cl)c3)cc2c1 | -2 | -2 | 34 | 17 | -4 | 6 | x | x
CC(=O)N=C(N)Sc1nc2ccccc2[nH]1 | 9.7* | 6 | -3 | -78 | -2 | -35 | 6 | 9.2*
O=C(NC(=S)Nc1ccc2c(c1)OCCO2)c1ccccc1 | 9.7* | 1 | -10 | -87 | -6 | -47 | 5 | 9.1*
O=c1[nH]c(/C=C/c2ccccc2Cl)nc2ccccc12 | 8.6* | 5 | -9 | -90 | -11 | -12 | 13* | 9.1*
